Experimental data published in the supplement of paper PMC10338343.
± gives the standard deviation.

test system: MILI (PIWIL2) piRISC loaded with piRNA #1 (26 nt); experiment: pre-steady-state target cleavage rate (min^-1); guide: piRNA #1 5'p-UGAGGUAGUAGGUUGUAUAGUAUCCA; MIWI and MILI are mouse PIWI proteins and EfPiwi is from a freshwater sponge; tags in brackets are library labels; higher = faster piRNA-guided slicing of the target; conditions: auxiliary factor: 500 nM mouse GTSF1
How it was run: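 In HEPES–potassium acetate buffer at 33 °C, […] transcribed, DNA-blocked target RNA library was mixed with 1 nM active affinity-purified piRISC carrying one synthetic guide, with or without 500 nM GTSF1 partner protein, for 0–8 or 0–960 min. Uncleaved targets were sequenced and normalised to depth and to weakly complementary targets; three trials were pooled and k3 was capped at 0.0001 min^-1. The pre-steady-state cleavage rate followed from a burst-and-steady-state fit.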
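Further: 1 nM active piRISC with 0.1 nM target library at 33 °C single turnover.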

**Q.** For GGAGACCAUACAAUACAACCAACUACCUCA, which “pre-steady-state target cleavage rate” value is on record?
**A.** 0.00736 ± 0.0032

**Q.** Which “pre-steady-state target cleavage rate” value does the source give for GGAGACCUAUGAUAACAACCUACUAUCCUCA here?
**A.** 0.00426 ± 0.003

**Q.** With GGAGACCUAUGUAUACAACCUACUACCUAA as the sequence, how does the “pre-steady-state target cleavage rate” value read?
**A.** 0.0593 ± 0.0072

**Q.** How did the “pre-steady-state target cleavage rate” value turn out when GGAGACCAUACUAUACAACCUACAUGCUCA was run?
**A.** 0.134 ± 0.028

**Q.** Which “pre-steady-state target cleavage rate” value does the source give for GGAGACCAUACUAUUCAACCUUCUACCUCA here?
**A.** 0.00695 ± 0.0026

**Q.** For GGAGACCAUACUAAACAACCUACUACGUCA, which “pre-steady-state target cleavage rate” value is on record?
**A.** 0.0881 ± 0.014

**Q.** How did the “pre-steady-state target cleavage rate” value turn out when GGAGAGGAUACUAUCAACCUACUACCUCA was run?
**A.** 0.154 ± 0.01

**Q.** Which “pre-steady-state target cleavage rate” value does the source give for GGAGACCUAUGUAUACUUGCUACUACCUCA here?
**A.** 0.00505 ± 0.0014

**Q.** For GGAGUGAUACUAUACAACCUACUACCUCA, which “pre-steady-state target cleavage rate” value is on record?
**A.** 0.174 ± 0.011

**Q.** Which “pre-steady-state target cleavage rate” value does the source give for “GGAGACCUAUGAUAACAACCUACAUGGAGA [g8:g16:cont:t1A]” here?
**A.** < 0.0001

**Q.** GGAGACCUAUGAAUACAACCUACUACGCUCA was tested. Which “pre-steady-state target cleavage rate” value did it give?
**A.** 0.0107 ± 0.0039

**Q.** For GGAGACCUUACUAACAACCUACUACCUCA, which “pre-steady-state target cleavage rate” value is on record?
**A.** 0.0824 ± 0.016

**Q.** GGAGACGAUACAAUAGAACCUACUACCUCA was tested. Which “pre-steady-state target cleavage rate” value did it give?
**A.** 0.178 ± 0.014

**Q.** With GGAGUGGAUUCUAUACAACCUACUACCACA as the sequence, how does the “pre-steady-state target cleavage rate” value read?
**A.** 0.121 ± 0.011

**Q.** How did the “pre-steady-state target cleavage rate” value turn out when GGAGACCUAAGUAUAGAACCUACUACCUCA was run?
**A.** 0.0747 ± 0.013

**Q.** How did the “pre-steady-state target cleavage rate” value turn out when GGAGACCUAACUAAACAACCUAGUACCUCA was run?
**A.** 0.0123 ± 0.0073
